Here are results for 34 compounds from the supplement of paper PMC8699584.

One experiment relates to Molm13. Kind of experiment: cell viability relative to DMSO control (bortezomib = 0%); higher = less growth inhibition. The settings on record: 10 nM; 72 h. In a few lines:
(§1)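 Viability was determined with CellTiter-Glo luminescence. Acute myeloid leukemia cells (1000 per well, 50 µL) were exposed for 72 h to 679 approved and investigational compounds at a single 10 nM dose in 384-well plates. Percentages came from per-plate linear regression, setting DMSO-treated wells to 100% and positive-control-treated wells to 0%.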

The next experiment concerns Mv4-11. The experiment is described as above. The settings on record: 10 nM; 72 h. The method in brief: as §1

Each structure is given as a SMILES string. Counter-ions that a name gives are not always drawn. ± gives the standard deviation of the averaged measurements.

As for `N#CCC(C1CCCC1)n1cc(-c2ncnc3[nH]ccc23)cn1` (stereo not drawn), the cell viability (usually a read-out of living cells in per cent, often relative to untreated cells) in the experiment with Molm13 was 112 ± 15%; with Mv4-11 it was 113 ± 13%.

Take `COc1cc2nccc(Oc3ccc(NC(=O)Nc4cc(C)on4)c(Cl)c3)c2cc1OC` [Tivozanib (AV-951)]: the figures for the cell viability with Molm13 and in the experiment on Mv4-11 were 96.3 ± 6.1% and 96.1 ± 11%, respectively.

Take `Cc1ccc(C(=O)N(CCCN)[C@@H](c2oc3cc(Cl)ccc3c(=O)c2Cc2ccccc2)C(C)C)cc1`: the cell viability was 2.68 ± 8.6% in the experiment with Molm13 and -0.7 ± 5.9% in the experiment with Mv4-11.

On to `Nc1ncnc2c1c(-c1cccc(OCc3ccccc3)c1)cn2C1CC(CN2CCC2)C1` (stereo not drawn) [NVP-AEW541 (hydrochloride)], for which the cell viability in the experiment with Molm13 is 110 ± 11%; in the experiment on Mv4-11 it was 90.7 ± 25%.

As for `C[C@H]1Oc2cc(cnc2N)-c2c(nn(C)c2C#N)CN(C)C(=O)c2ccc(F)cc21`, the cell viability is 115 ± 8.8% with Molm13 and 112 ± 19% in the experiment on Mv4-11.

As to `O=C(Nc1cccnc1)c1cc(-c2ccnc(F)c2)ccc1OCc1ccccc1`, the cell viability was 101 ± 20% in the experiment with Molm13 and 105 ± 2.3% in the experiment on Mv4-11.

`Oc1cc(-c2nc(-c3ccccc3)[nH]c2-c2ccncc2)ccc1Cl`: the cell viability with Molm13 came out at 105 ± 34%; with Mv4-11, 105 ± 3.6%.

Regarding `O=C(NCCCNc1nc(Nc2cccc(NC(=O)N3CCCC3)c2)ncc1I)c1cccs1`, the values for the cell viability in the experiment on Molm13 and with Mv4-11 were 95.7 ± 9.5% and 97.5 ± 5.3%, respectively.

For `COC(=O)[C@]12CCC(C)(C)C[C@H]1[C@H]1C(=O)C=C3[C@@]4(C)C=C(C#N)C(=O)C(C)(C)[C@@H]4CC[C@@]3(C)[C@]1(C)CC2` [Bardoxolone Methyl], the cell viability is 102 ± 6.8% in the experiment with Molm13 and 104 ± 1.1% in the experiment with Mv4-11.

As to `Nc1cc(C(F)(F)F)c(-c2nc(N3CCOCC3)nc(N3CCOCC3)n2)cn1`, the cell viability in the experiment on Molm13 came to 94.3 ± 30%; with Mv4-11, 109 ± 5.2%.

For the compound `COc1cc2ncnc(Nc3ccc(F)c(Cl)c3)c2cc1OCCCN1CCOCC1` [Gefitinib (ZD1839)], the cell viability is 110 ± 23% in the experiment on Molm13 and 116 ± 1.7% in the experiment with Mv4-11.

As to `C[C@H](Nc1ncnc2nc[nH]c12)c1cc2cccc(Cl)c2c(=O)n1-c1ccccc1` [Duvelisib (IPI-145, INK1197)], the cell viability stood at 111 ± 14% in the experiment on Molm13 and 111 ± 15% in the experiment with Mv4-11.

Take `Cn1cnc2c(F)c(Nc3ccc(Br)cc3Cl)c(C(=O)NOCCO)cc21` [Selumetinib (AZD6244)]: the cell viability was determined as 106 ± 18% with Molm13 and 106 ± 3.2% with Mv4-11.

With `CCCCCN(CCCOC)C(=O)C(CCC(=O)O)NC(=O)c1ccc(Cl)c(Cl)c1` (stereo not drawn) [Loxiglumide], the results for the cell viability in the experiment on Molm13 and with Mv4-11 were 85.9 ± 4.4% and 108 ± 3.1%, respectively.

Take `COc1cc2c(cc1OC)-c1[nH]nc(Nc3cccc(F)c3)c1C2`: the figures for the cell viability in the experiment with Molm13 and with Mv4-11 were 120 ± 23% and 116 ± 26%, respectively.

As for `C[C@@H]1CN(C(=O)c2ccc(NC(=O)c3cc(O[C@H](C)c4c(Cl)ccc(F)c4Cl)c(N)nn3)cc2)C[C@H](C)N1` [Ensartinib], the values for the cell viability in the experiment with Molm13 and in the experiment with Mv4-11 were 127 ± 20% and 118 ± 12%, respectively.

`O=C1C(Cl)=C(NCCN2CCOCC2)C(=O)c2ncccc21`: the cell viability in the experiment on Molm13 came to 111 ± 23%; in the experiment with Mv4-11, 121 ± 2.5%.

For the compound `CCCCCCCCCC(=O)CC(O)S(=O)(=O)O` (stereo not drawn) [Sodium houttuyfonate], the cell viability in the experiment on Molm13 was 108 ± 1.5%; in the experiment with Mv4-11, 106 ± 1.1%.

`CN1CCN(c2ccc(C(=O)Nc3cc(-c4cccc(NS(=O)(=O)c5ccccc5)c4)[nH]n3)cc2)CC1`: the results for the cell viability in the experiment with Molm13 and in the experiment with Mv4-11 were 61.4 ± 18% and 85.5 ± 9.9%, respectively.

As to `NC(=O)c1ncn([C@@H]2O[C@H](CO)[C@@H](O)[C@H]2O)c1N` [AICAR (Acadesine)], the cell viability in the experiment with Molm13 was determined as 110 ± 7.6%; in the experiment on Mv4-11, 111 ± 9.2%.

With `Nc1ccn([C@@H]2O[C@H](CO)[C@@H](O)C2(F)F)c(=O)n1` [Gemcitabine], the figures for the cell viability with Molm13 and in the experiment with Mv4-11 were -0.99 ± 5.6% and -5.76 ± 18%, respectively.

Take `Cc1cc2c(F)c(Oc3ncnn4cc(OC[C@@H](C)OC(=O)[C@H](C)N)c(C)c34)ccc2[nH]1`: the cell viability with Molm13 turned out to be 101 ± 38%; with Mv4-11 it was 106 ± 5.3%.

As for `C[C@H]1[C@H](C)CC[C@]2(C(=O)O[C@@H]3O[C@H](CO[C@@H]4O[C@H](CO)[C@@H](O[C@@H]5O[C@H](C)[C@H](O)[C@@H](O)[C@H]5O)[C@H](O)[C@H]4O)[C@@H](O)[C@H](O)[C@H]3O)CC[C@]3(C)C(=CC[C@@H]4[C@@]5(C)C[C@@H](O)[C@H](O)[C@@](C)(CO)[C@@H]5CC[C@]43C)[C@H]12` [Asiaticoside], the cell viability in the experiment with Molm13 came to 108 ± 13%; in the experiment on Mv4-11, 114 ± 2.9%.

As for `O=c1c(-c2ccc(O)cc2)coc2cc(O)cc(O)c12` [Genistein], the cell viability turned out to be 104 ± 4.5% in the experiment with Molm13 and 122 ± 24% with Mv4-11.

As to `CC(=O)Nc1nc(C)c(-c2ccc(Cl)c(S(=O)(=O)NCCO)c2)s1`, the figures for the cell viability with Molm13 and in the experiment with Mv4-11 were 104 ± 3.5% and 97.8 ± 21%, respectively.

Turning to `COc1cc(Nc2ncc(F)c(Nc3ccc4c(n3)NC(=O)C(C)(C)O4)n2)cc(OC)c1OC`, the cell viability in the experiment on Molm13 stood at 105 ± 3.9%; in the experiment on Mv4-11 it was 99.7 ± 6.4%.

In the case of `COC1=CC(=O)c2ccccc2C1=O` [2-Methoxy-1,4-naphthoquinone], the figures for the cell viability with Molm13 and with Mv4-11 were 94.66 ± 0.11% and 98.6 ± 9.1%, respectively.

As for `CCCCCCCCCCCCCCCCn1cc[n+](Cc2ccccc2)c1C`, the cell viability in the experiment with Molm13 was 124 ± 5.5%; in the experiment on Mv4-11, 111 ± 5.8%.

As to `COc1ccc(S(=O)(=O)Nc2ccccc2CN(C)C/C=C/c2ccc(Cl)cc2)cc1` [KN-92 (hydrochloride)], the cell viability in the experiment with Molm13 worked out at 129 ± 18%; in the experiment on Mv4-11, 109 ± 10%.

For `COc1cccc(-c2cc(=O)c3ccccc3o2)c1N`, the cell viability was 105 ± 10% with Molm13 and 103 ± 8.4% in the experiment with Mv4-11.

As for `CN(C)CCCn1cc(C2=C(c3c[nH]c4ccccc34)C(=O)NC2=O)c2ccccc21` [Bisindolylmaleimide I], the cell viability with Molm13 worked out at 94.6 ± 15%; in the experiment on Mv4-11, 67.1 ± 44%.

For `COc1cc(/C=C(\C#N)C(N)=O)cc(CSc2nc3ccccc3s2)c1O`, the cell viability with Molm13 was found to be 112 ± 4.3%; in the experiment on Mv4-11, 93.1 ± 5.8%.

For `COc1cc2ncnc(Nc3cccc(Cl)c3)c2cc1OC`, the cell viability with Molm13 was 98.7 ± 14%; with Mv4-11 it was 108 ± 7.1%.

As to `COC(=O)c1ccc2c(c1)NC(=O)/C2=C(\Nc1ccc(N(C)C(=O)CN2CCN(C)CC2)cc1)c1ccccc1`, the results for the cell viability in the experiment on Molm13 and in the experiment with Mv4-11 were 87.7 ± 22% and 99.8 ± 8.2%, respectively.
